Source: PubChem BioAssay AID1117319 (Southern Research Institute, 2015)
Several values for one entry are separate records, joined by “and”; a condition that tells them apart may be missing. Equal entries are not always repeated. The campaign covered roughly 260,000 compounds. About 1,500 (0.58%) were called active. About 5% were inconclusive and are not listed.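 How the source made its calls: active means inhibition above a set limit at one or more doses, reproduced on every date tested; inconclusive means results disagree between test dates, or hit never tested in dose response; inactive means the rest.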 These entries were drawn from the full list. Potency and affinity values are given separately.

These compounds were tested against Virion infectivity factor (Human immunodeficiency virus type 1 group M subtype B (isolate BH10)) + Virion infectivity factor (Human immunodeficiency virus type 1 group M subtype B (isolate BRU/LAI)) + Virion infectivity factor (Human immunodeficiency virus type 1 group M subtype B (isolate PCV12)) + Virion infectivity factor (Human immunodeficiency virus type 1 group M subtype B (isolate HXB2)) + DNA dC->dU-editing enzyme APOBEC-3G (Homo sapiens) (UniProt P69720+P69721+P69722+P69723+Q9HC16) (assay: inhibitors of Vif binding to APOBEC3G peptide, primary screen, biochemical, TR-FRET, GST-Vif 1-94, biotin-A3G peptide, dose response retest (AID 1117319;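 further: Vif residues 1-94 fused to GST binding biotinylated APOBEC3G peptide 110-148; 0% = full assay without inhibitor and 100% = GST in place of GST-Vif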)). Details: hits give high values.

inhibition, inactive:
NNc1nc(C(F)(F)F)nc2ccccc12 -3.12%
C/C(O)=c1/ccc2cccc3nc(C)nc1c23 32.6%
Cc1ccc(S(=O)(=O)NC2CCCCC2)cc1C(=O)N1CCC(C(N)=O)CC1 -4.11%
CC(C)(C)c1ccc(/C=C2\Oc3c(ccc(O)c3CN3CCN(CCO)CC3)C2=O)cc1 2.03%
Cc1ccc(/C=C2\Oc3c(ccc(O)c3CN3CCN(CCO)CC3)C2=O)cc1 -6.62%
COc1ccccc1-c1coc2c(CN3CCCC(C)C3)c(O)ccc2c1=O (stereo not drawn) -11.2%
CCc1ccc(/C=C2\Oc3c(ccc(O)c3CN3CCN(C)CC3)C2=O)cc1 29.7%
COCCN(CCOC)Cc1c(O)ccc2c1O/C(=C\c1ccco1)C2=O 25.4%
CCN1CCN(Cc2c(O)ccc3c2O/C(=C\c2ccccc2)C3=O)CC1 -1.46%
C=CCN1C(C(=O)c2ccccc2)=C(OC(=O)COc2ccccc2)c2ccccc2S1(=O)=O -2.45%
COc1cc(OC)cc(-c2cc(N3C(=O)Nc4ccccc4N3O)n[nH]2)c1 2.06%
CCN(CC)CCCC(C)Nc1nccc2cccc(Cl)c12 (stereo not drawn) -1%
C=CCn1c(SCC(=O)NCCOC)nc2scc(-c3ccco3)c2c1=O 27.8%
C=CCn1c(SCC(=O)NCCCC(=O)OCC)nc2scc(-c3ccco3)c2c1=O -13%
Cc1onc(-c2c(F)cccc2Cl)c1C(=O)Nc1nnc(-c2ccccc2)s1 -20.2%
Cc1onc(-c2c(F)cccc2Cl)c1C(=O)Nc1nccs1 -2.44%
CCN1CCN(C(=O)c2ccc(CSc3ccc(C)cc3)cc2)CC1 -0.41%
O=C(Cn1c(=O)oc2ccccc21)Nc1ccc(S(=O)(=O)N2CCCCC2)cc1 16%
O=Cc1cccc(OCc2cccc3ccccc23)c1 -9.48%
c1ccc(Cc2nnc3n2CCCCC3)cc1 -1.19%
c1ccc2c(c1)CCCN2Cc1nnnn1C1CCCC1 4.12%
CSc1ccccc1NC(=O)CN(C)C(=O)c1c(C)nn(Cc2ccccc2)c1C 0.13%
CN(Cc1ccco1)C(=O)c1c[nH]c2ccc(S(=O)(=O)Nc3ccc4c(c3)OCCO4)cc2c1=O 11.3%
CCc1ccc(NS(=O)(=O)c2ccc3[nH]cc(C(=O)N(C)Cc4ccco4)c(=O)c3c2)cc1 6.93%
CC(C)N(C(=O)[C@H]1C[C@H](CC(=O)NCCN2CCOCC2)C(=O)N2CCc3c([nH]c4ccc(Cl)cc34)[C@]12C)C(C)C -2.31%
C=CCn1c(COc2ccccc2F)nnc1SCC(=O)NC(=O)NCc1ccco1 13.7%
C=CCn1c(COc2cccc(C)c2)nnc1SCC(=O)NC(=O)NCc1ccco1 3.84% and 20.2%
CC(C)(C)NC(=O)/C=C/c1cccs1 -6.7%
COc1ccc(/C=C2/C(=O)N=C(N)N2C)cc1OC -1.18%
COC(=O)c1ccc(Sc2nnnn2-c2ccccc2)c([N+](=O)[O-])c1 4.9%
CC(=O)c1ccc(Sc2nnnn2-c2ccccc2)c([N+](=O)[O-])c1 7.06%
Cc1csc(NC(=O)Cc2ccccc2[N+](=O)[O-])n1 -11%
CN(C(=O)CSc1nnc2ccccn12)C1CCS(=O)(=O)C1 (stereo not drawn) 5.32%
Cc1ccc(OCCCC(=O)Nc2ccc(S(N)(=O)=O)cc2)cc1 -3.06%
O=C1C=C(Nc2cccnc2)c2ccccc2C1=O -2.43%
O=C1C=C(Nc2ccccc2O)c2ccccc2C1=O 29.9%
O=[N+]([O-])c1ccc(Cl)c(/C=N/N2CCN(Cc3ccc(Cl)cc3)CC2)c1 -0.57%
CCOc1ccc(N/C(C)=C/C(=O)c2ccc(C)o2)cc1 1.46%
CC1(C)CC(=O)C2=C(C1)c1c(ccc3ccccc13)NC2c1ccco1 (stereo not drawn) 7.86%
COc1cccc(C2Nc3ccc4ccccc4c3C3=C2C(=O)CCC3)c1O (stereo not drawn) -3.25%
Cc1onc(-c2ccccc2Cl)c1C(=O)NCc1ccccn1 -1.21%
COC(=O)COC(=O)CC(CC(N)=O)c1ccccc1 (stereo not drawn) -2.81%
COC(=O)Nc1nc2c(C)cccc2s1 1.68%
Cc1cc(C(=O)Nc2nc3c(C)cccc3s2)c(C)o1 17.4%
Cc1c(C(=O)c2ccc([N+](=O)[O-])cc2)c(=O)n(C)c(=O)n1C -3.13%
CCC(=O)N1CCC2(CC1)Oc1ccc(F)cc1C(=O)C21CC(c2cccnc2)=NO1 (stereo not drawn) 3.73%
CCOC(=O)C(Cc1ccnnc1)=NO -0.8%
CCOC(=O)C(=O)Cc1nc2ccccc2s1 -1.72%
Cc1nc2sc(C(c3ccco3)N3CCN(c4ccc(F)cc4)CC3)c(O)n2n1 (stereo not drawn) 13.8%
Cc1cc(C(=O)CN2CCCC2)c(C)n1-c1ccc(Cl)cc1 1.44%
CC(=O)Oc1ccc2c(c1)C(=O)c1ccccc1CO2 7.33%
O=C(Oc1ccc2c(c1)C(=O)c1ccccc1CO2)c1ccccc1 1.85%
COc1ccc(CNC(=O)COC(=O)c2cccc(S(=O)(=O)N3CCOCC3)c2)cc1 10.9%
COc1ccc(NC(=O)c2cnc3n(c2=O)CCS3)cc1OC 10.7%
CCOc1ccc(/C=C(\C(=O)O)c2ccc(S(=O)(=O)N3CCOCC3)s2)cc1OC 28.4%
O=S(=O)(Cc1cc(Sc2ccc(Cl)cc2)nc(-c2ccccc2)n1)c1ccccc1 3.1%
O=C1C2C(C(=O)N1Cc1ccco1)C1C=CC2C12CC2 (stereo not drawn) -1.81%
O=C1CCN(Cc2ccco2)C(=S)N1 3.3%
O=C1CC(=O)N(Cc2cccs2)C(=O)N1 18%
CC1CN(Cc2ccco2)C(=S)NC1=O (stereo not drawn) 1.05%
COc1ccc(-n2c(=O)c(CCC(=O)N(C)Cc3cccs3)nc3ccccc32)cc1 -5.63%
COc1ccccc1NS(=O)(=O)c1ccc(C)c(C(=O)NCC2(N(C)C)CCCCC2)c1 -8.71%
CCOC(=O)c1cc2cc(OC)ccc2nc1C 4.64%
Cc1nc2ccc(F)cc2cc1C(=O)NC(C)C -0.13%
CCc1nc(NCc2ccc3c(c2)OCO3)c2oc3ccccc3c2n1 5.19%
CCNC(=O)CN(c1ccc(CC)cc1)S(C)(=O)=O -1.87%
Cc1nc(Nc2ccc(Cl)c(Cl)c2)sc1C(/C=C/c1ccc2c(c1)OCO2)=NNc1ccc([N+](=O)[O-])cc1[N+](=O)[O-] 0.47%
CCCN(CC(=O)Nc1ccccc1OC)C(=O)Cn1[nH]c(=O)c2ccccc2c1=O -0.74%
O=C(O)/C(=C\c1cccc(F)c1)c1ccc(S(=O)(=O)N2CCCC2)s1 18.6%
O=C(O)/C(=C\c1cccc(O)c1)c1ccc(S(=O)(=O)N2CCCC2)s1 14.8%
CN(CCC#N)C(=O)CC(Cc1ccccc1)C1CCOC(C)(C)C1 (stereo not drawn) 28.5%
CC(C)n1cnc2cc(NCc3ccccn3)ccc21 14.4%
CCCn1cnc2cc(NCc3ccc(Br)cc3)ccc21 -8.23%
CCn1cnc2cc(NCc3ccncc3)ccc21 18.7%
CCCn1cnc2cc(NCc3ccccc3O)ccc21 -2.34%
CCNC(=S)NCCN1CCCCC1 -5.58%
Cc1cc(C)cc(NC(=O)Cn2cc3c(n2)CCCCC3)c1 0.97%
CC(=O)Nc1ccc(NC(=O)Cn2cc3c(n2)CCCC3)cc1 -2.34%
Cc1cc(C)c2c(N)c(-c3nc4ccccc4[nH]3)sc2n1 1.28%
CCN(CC)c1ccc(N2C(=O)CSC2=S)cc1 -8.43%
O=C1CSC(=S)N1c1ccccc1 -4.55%
Cc1ccc(S(=O)(=O)Nc2cccc(C(=O)N3CCCC3)c2)cc1F 3.33%
CC(C)c1cc(=O)oc2c3c4c(cc12)CCCN4CCC3 13.8%
O=c1oc2c3c4c(cc2c(C(F)(F)F)c1CCN1CCOCC1)CCCN4CCC3 16.6%
N/C(=N\OC(=O)CN1C(=O)c2ccccc2C1=O)c1ccc(Cl)cc1 -10.1%
COc1ccc(N2CCN(C(=O)COC(=O)c3oc4ccc(OC)cc4c3C)CC2)cc1 1.73%
COc1ccc(NC(=O)C(NC(C)=O)C(=O)NCc2ccccc2)cc1 (stereo not drawn) 2.8%
O=C(Nc1ccn(-c2ccccc2)n1)c1ccc(Cl)cc1 -12.3%
CC(=O)Nc1ccn(-c2ccccc2)n1 15.9%
COc1ccc(S(=O)(=O)N(CC(=O)NCc2ccco2)C2CCCCC2)cc1OC 24%
COC(=O)c1cc([N+](=O)[O-])c(C)c(C)n1 -2.89%
CCN1CCc2c(C#N)c(N3CCCCC3)nc(NCc3ccccc3)c2C1 25.2%
CCN1CCc2c(C#N)c(N3CCOCC3)nc(NCc3ccccc3)c2C1 13.6%
CCCc1c(C)[nH]c2ccccc2c1=O 6.62%
CC1=NN(c2ccc(Cl)c(C(=O)O)c2)C(=O)C1 29.9%
CC1=NN(c2cccc(C(=O)O)c2)C(=O)/C1=C\C=C/c1ccccc1 29.5%
CC1=NN(c2ccc(Cl)c(C(=O)O)c2)C(=O)/C1=C\c1ccc(-c2ccc(C(=O)O)cc2)o1 1.61%
CC1=NN(c2ccc(C)cc2)C(=O)/C1=C\C=C\c1ccccc1 -3.38%
